For experiment [1], the system named is Human papillomavirus type 1a protein E7 (residues 44-93). The experiment can be described thus: HPV1a E7 fragment binders on microarrays, primary screen, biochemical, small-molecule microarray, residues 44-93, 635 nm fluorescence (AID 1108).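 Further: E7 fragment applied at 1 µg/mL in TBST for 1 h at 4 C; score combines spot fluorescence with its signal to noise ratio.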 The following applies: small-molecule microarray binding, fluorescence 635 nm; higher = more signal.
Experiment [2] in a line: modulators of HCV replicon luciferase signal, primary screen, HCV replication inhibitor project, Huh7 cells, luciferase reporter (AID 1109).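 Further: huh7 hepatoma cells harbouring a luciferase neomycin HCV replicon reporter; luciferase luminescence as measure of HCV replicon replication; test concentration not given here.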 The following applies: 48 h, higher = more signal.
Experiment [3] concerns the target Left-right determination factor 2 (Homo sapiens) (UniProt O00292). The experiment can be described thus: LEFTY2 binders on small-molecule microarrays, primary screen, biochemical, small-molecule microarray, 635 nm fluorescence scan (AID 1110). As to conditions: LEFTY2 binding, higher = more signal.
Experiment [4] deals with Calmodulin-1 (Homo sapiens) (UniProt P0DP23). Description: CALM1 binders on microarrays, EGTA buffer, profiling panel, biochemical, small-molecule microarray, Cy5-labelled CALM1 (AID 1111).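 Further: labelled calmodulin applied in Tris saline Tween buffer holding calcium plus EGTA and DTT.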 The following applies: Cy5-CALM1 binding fluorescence, higher = more signal.
The target is the same in experiment [5]. The experiment can be described thus: calcium-bound CALM1 binders on microarrays, profiling panel, artefact control for SMM control-protein annotation, biochemical, small-molecule microarray, Cy5-labelled CALM1, plus calcium (AID 1112).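 Further: score merges spot fluorescence with signal to noise from triplicate slides.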 The following applies: Cy5-CALM1 binding fluorescence, higher = more signal.
Experiment [6] can be described thus: small-molecule microarray binders of probe aWnt5a, primary screen, biochemical, biotinylated probe, 635/667 nm fluorescence (AID 1113).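 Further: score merges 667 nm fluorescence intensity with signal-to-noise per printed feature.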 The following applies: higher = more signal.
A short description of experiment [7]: small-molecule microarray binders of probe aShh, primary screen, biochemical, biotinylated probe, 635/667 nm fluorescence (AID 1114).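 Further: probe is biotin-labelled aShh protein from a stem cell growth factor screen; measures binding of labelled protein to compounds printed on the slide; score merges feature fluorescence at 667 nm with signal-to-noise.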 As to conditions: higher = more signal.
Experiment [8] is described as follows: small-molecule microarray binders of probe aNog, primary screen, biochemical, biotinylated probe, 635/667 nm fluorescence (AID 1115).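 Further: probe is biotinylated aNog protein used at 0.15 µg/mL for 1 h at 4 C; z-score combines 667 nm fluorescence of each spot with its signal to noise.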 The following applies: higher = more signal.
Experiment [9] deals with Torsin-1A-interacting protein 1 (Homo sapiens) (UniProt Q5JTV8). Description: LAP1 binders from COS7 cell lysate, primary screen, small-molecule microarray, 635/667 nm fluorescence (AID 1116). As to conditions: COS7-hLAP1 lysate binding, 635 nm fluorescence, higher = more signal.
Chain of Torsin-1A-interacting protein 1 (Homo sapiens) (Q5JTV8 whole entry, looked up): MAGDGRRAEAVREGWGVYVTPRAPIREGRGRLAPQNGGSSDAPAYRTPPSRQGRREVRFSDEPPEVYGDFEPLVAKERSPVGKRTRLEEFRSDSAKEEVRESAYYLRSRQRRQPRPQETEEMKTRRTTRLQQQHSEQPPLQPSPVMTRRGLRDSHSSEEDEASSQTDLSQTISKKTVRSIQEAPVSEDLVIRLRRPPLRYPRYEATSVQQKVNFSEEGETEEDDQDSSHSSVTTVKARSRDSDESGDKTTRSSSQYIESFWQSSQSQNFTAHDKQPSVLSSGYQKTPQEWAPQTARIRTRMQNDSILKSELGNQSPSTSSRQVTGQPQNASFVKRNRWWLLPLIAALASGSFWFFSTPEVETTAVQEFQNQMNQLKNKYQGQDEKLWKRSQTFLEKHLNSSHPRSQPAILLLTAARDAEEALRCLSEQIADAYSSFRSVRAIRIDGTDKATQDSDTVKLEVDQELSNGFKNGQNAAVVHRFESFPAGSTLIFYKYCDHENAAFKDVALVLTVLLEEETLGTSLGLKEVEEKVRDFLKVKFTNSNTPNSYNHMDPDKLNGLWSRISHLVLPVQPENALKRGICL
For experiment [10], the target named is Alpha-bungarotoxin (Bungarus multicinctus) (UniProt P60615). Description: alpha-bungarotoxin binders on microarray, profiling panel, artefact control for SMM control protein annotation, biochemical, small-molecule microarray, Alexa647 label, 635/667 nm fluorescence (AID 1117). The following applies: alpha-BTX-A647 binding fluorescence, higher = more signal.
Chain of Alpha-bungarotoxin (Bungarus multicinctus) (P60615 whole entry, looked up): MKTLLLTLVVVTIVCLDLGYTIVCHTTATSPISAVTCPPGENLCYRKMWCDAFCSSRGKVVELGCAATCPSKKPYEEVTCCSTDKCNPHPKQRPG

Chain of Left-right determination factor 2 (Homo sapiens) (O00292 whole entry, looked up): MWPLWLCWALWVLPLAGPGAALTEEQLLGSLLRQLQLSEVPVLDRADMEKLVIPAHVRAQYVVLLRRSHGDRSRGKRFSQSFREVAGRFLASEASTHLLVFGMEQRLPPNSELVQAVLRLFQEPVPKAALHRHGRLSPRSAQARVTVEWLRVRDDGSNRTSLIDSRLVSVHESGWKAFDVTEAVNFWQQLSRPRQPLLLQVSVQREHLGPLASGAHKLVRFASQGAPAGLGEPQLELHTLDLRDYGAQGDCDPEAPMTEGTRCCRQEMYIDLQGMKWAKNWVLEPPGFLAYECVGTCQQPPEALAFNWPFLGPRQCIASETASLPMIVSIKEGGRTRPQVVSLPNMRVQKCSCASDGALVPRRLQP

For the compound `C#CCN([C@@H](Cc1ccccc1)C(=O)OC)[C@@H](/C=C/C1CC1)[C@H](O)Cc1ccccc1`, the composite z-score in [1] is -0.447; in experiment [3], 0.0156; in experiment [4] it was -0.979; in experiment [5], -1.54; in experiment [6] it was -0.217; in experiment [7], -0.0553. The composite z-score is -0.352 in experiment [8], 0.483 in experiment [9] and 0.0673 in experiment [10]. Besides, the z-score in experiment [2] is -3.13.
Take `COc1ccc(CCNC(=O)[C@@]2(c3ccc([N+](=O)[O-])cc3)CC(=O)N(C3CCCCC3)[C@@H]2c2ccc(CO)cc2)cc1`: the composite z-score in experiment [1] was 0.91; in [3], -0.197; in [4], 0.36; in [5], 0.323; in experiment [6], -0.0341; in [7], -0.0886. Also, the composite z-score is -0.203 in [8], 0.774 in experiment [9] and 0.823 in experiment [10]. Besides, in [2], the z-score is -0.88.
Turning to `COc1ccc(CCNC(=O)[C@@H]2c3ccccc3C(=O)N(C3CCCCC3)[C@H]2c2ccc(CO)cc2)cc1`, the composite z-score in [1] is 1.48; in experiment [3] it was -0.306; in experiment [4], 0.112; in experiment [5] it was -0.184; in experiment [6], -0.0403; in experiment [7] it was 0.0098. In addition, the figures for the composite z-score in experiment [8], in experiment [9] and in experiment [10] were -0.402, -0.17 and 0.371, respectively. For the same compound, in experiment [2], the z-score was -1.82.
As to `C=CC[C@]1(C(=O)N2CCCCC2)N=C(c2ccc(OCCCO)cc2)O[C@H]1c1ccccc1CN=[N+]=[N-]`, the composite z-score is 1.42 in experiment [1]; 0.264 in experiment [3]; 1.7 in [4]; 0.204 in [5]; 0.0246 in [6]; -0.138 in experiment [7]. The composite z-score in experiment [8] was -0.769; in [9], 0.447; in [10] it was 0.875. Further, the z-score in experiment [2] was -2.64.
Take `COC(=O)[C@@]1(Cc2ccc(F)cc2)[C@H]2c3cc(C(=O)N(C)C)n(CCc4ccc(OC)c(Br)c4)c3C[C@H]2CN1C(=O)c1ccccc1`: the composite z-score was 0.971 in experiment [1]; -0.392 in experiment [3]; 0.314 in experiment [4]; 0.535 in experiment [5]; 1.19 in experiment [6]; 0.289 in experiment [7]. The composite z-score in experiment [8] stood at 2.8; in experiment [9], 0.589; in experiment [10], 0.653. Also, in experiment [2], the z-score was -3.74.
As for `CN(C)C(=O)[C@]1(CCC(=O)OC(C)(C)C)N=C(c2ccc(OCCCO)cc2)O[C@@H]1c1ccccc1CN=[N+]=[N-]`, the composite z-score was 1.44 in experiment [1]; -0.502 in [3]; 2.31 in experiment [4]; 0.392 in experiment [5]; 0.26 in experiment [6]; 0.4 in [7]. Also, the composite z-score in experiment [8] turned out to be 1.13; in [9] it was 2.9; in [10], 1.81. The z-score in experiment [2] is -2.19.
As for `CC(C)N1C(=O)c2ccccc2[C@@H](C(=O)NCCN2CCOCC2)[C@@H]1c1ccc(CO)cc1`, the composite z-score in [1] was 0.0391; in experiment [3] it was -2.07; in [4], -0.346; in experiment [5] it was 0.603; in [6], -0.256; in [7] it was -0.221. Besides, the composite z-score in [8] was -0.321; in [9], -0.171; in experiment [10], -1.25. Also, in experiment [2], the z-score is -0.476.
Turning to `[N-]=[N+]=Nc1ccccc1C[C@@]1(C(=O)N2CCOCC2)N=C(c2ccc(OCCCO)cc2)O[C@@H]1c1ccccc1`, the composite z-score in experiment [1] is 1; in experiment [3] it was -0.0238; in [4], 1.37; in experiment [5], -0.258; in experiment [6] it was 0.291; in [7], 0.771. Besides, the composite z-score in [8] is -0.738; in [9], 1.43; in [10], 1.39. In [2], the z-score is -1.57.
Turning to `COCCOC(=O)N1C(=O)[C@@]2(c3cc(C#CC4=CCCCC4)ccc31)[C@H](c1ccccc1OCCO)N1[C@H](c3ccccc3)[C@H](c3ccccc3)OC(=O)[C@H]1[C@@H]2C(=O)NC[C@H](O)c1ccccc1`, the composite z-score in experiment [1] is 1.4; in experiment [3], 0.869; in experiment [4] it was 1.04; in [5] it was 0.213; in [6], 0.0839; in experiment [7], 0.0081. Further, the composite z-score was -0.939 in experiment [8], 0.978 in experiment [9] and 1.64 in experiment [10]. In addition, in experiment [2], the z-score was -3.19.
Take `CC(C)c1ccc(NN2C(C(O)c3ccc(C#N)cc3)C=CC3C(=O)N(c4ccccc4)C(=O)C32)cc1` (stereo not given): the composite z-score in [1] is 1.44; in experiment [3] it was -0.109; in experiment [4], 2.28; in experiment [5], 1.01; in [6], -0.0405; in experiment [7] it was 0.19. Besides, the composite z-score in [8] is 1.97; in [9], 1.35; in [10], 1.85. In [2], the z-score was -0.882.
With `C=C(COC)C(=O)CC[C@@H](OC(C)=O)c1cccc(OCCO)c1`, the composite z-score was -0.297 in experiment [1]; -0.278 in [3]; -0.582 in experiment [4]; -0.909 in [5]; -0.0403 in [6]; -0.214 in experiment [7]. Also, the composite z-score in experiment [8] was -0.0827; in [9], 0.578; in [10] it was -0.485. The z-score in experiment [2] is -2.41.

These data come from PubChem BioAssay.
